# Test results as given in PubChem BioAssay (NCATS).
# Results filed as inconclusive are left out. Entries that show only a call come without a potency. A structure can be active in one record and inactive in another. Active and inactive are the calls of the source. Calls come from the whole dose curve; as a rule, active = well fitted curve in the direction sought with a large enough effect; inconclusive = small, poorly fitted or top-dose-only effect, or another doubt; inactive = no such curve, though single readings can be large; an effect the other way counts as inactive or inconclusive.
# What was measured:
# [1] = target: Rap guanine nucleotide exchange factor 3 (Homo sapiens) (UniProt O95398); test: Confirmatory qHTS for antagonist of cAMP-regulated guanine nucleotide exchange factor 3 (EPAC1) (AID 1645880); note: nearly all actives have a fitted effect of over 55% in size
# Rap guanine nucleotide exchange factor 3 (Homo sapiens), sequence (O95398 whole entry, looked up): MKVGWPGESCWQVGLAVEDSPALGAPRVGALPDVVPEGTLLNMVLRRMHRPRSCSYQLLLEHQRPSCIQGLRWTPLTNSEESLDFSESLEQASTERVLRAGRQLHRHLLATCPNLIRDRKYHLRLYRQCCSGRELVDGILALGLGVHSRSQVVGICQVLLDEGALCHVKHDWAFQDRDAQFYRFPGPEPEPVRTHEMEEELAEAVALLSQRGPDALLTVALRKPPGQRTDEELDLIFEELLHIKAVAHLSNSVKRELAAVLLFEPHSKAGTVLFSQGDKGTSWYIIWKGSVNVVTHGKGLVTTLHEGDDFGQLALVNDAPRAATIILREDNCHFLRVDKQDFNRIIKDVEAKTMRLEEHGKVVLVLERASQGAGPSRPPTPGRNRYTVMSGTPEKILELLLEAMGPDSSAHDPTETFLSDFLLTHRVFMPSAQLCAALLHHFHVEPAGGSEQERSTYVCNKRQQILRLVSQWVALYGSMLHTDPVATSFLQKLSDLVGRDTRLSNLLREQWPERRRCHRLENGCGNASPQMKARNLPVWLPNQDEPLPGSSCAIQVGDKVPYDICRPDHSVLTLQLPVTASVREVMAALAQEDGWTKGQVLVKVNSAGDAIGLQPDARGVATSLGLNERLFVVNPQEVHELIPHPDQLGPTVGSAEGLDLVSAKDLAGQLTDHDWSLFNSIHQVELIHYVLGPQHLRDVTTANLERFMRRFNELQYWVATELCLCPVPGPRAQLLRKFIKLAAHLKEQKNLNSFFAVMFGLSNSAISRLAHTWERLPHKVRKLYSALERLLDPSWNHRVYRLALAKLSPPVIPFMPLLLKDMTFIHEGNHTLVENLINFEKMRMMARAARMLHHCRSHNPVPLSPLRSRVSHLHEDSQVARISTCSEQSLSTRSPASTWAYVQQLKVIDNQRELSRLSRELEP
# Procedure, shortened: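 Released BODIPY-GDP fluoresces less than Rap1-bound BODIPY-GDP; the signal is followed at 480/540 nm at 5-min intervals over 30 min, after 5 min at room temperature. Reactions contain 100 nM EPAC1, 250 nM RAP1B-BODIPY-GDP and 50 uM GDP; results are normalized to ATA and DMSO.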
# [2] = target: Rap guanine nucleotide exchange factor 3 (Homo sapiens) (UniProt O95398); test: Confirmatory qHTS for agonist of cAMP-regulated guanine nucleotide exchange factor 3 (EPAC1) (AID 1645881);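 note: EPAC1 catalysed release of BODIPY-GDP from Rap1B seen as fluorescence loss; nearly all actives have a fitted effect of over 75% in size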
# [3] = target: Rap guanine nucleotide exchange factor 4 (Homo sapiens) (UniProt Q8WZA2); test: Confirmatory qHTS for agonist of cAMP-regulated guanine nucleotide exchange factor 4 (EPAC2) (AID 1645884);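 note: nucleotide exchange releases bodipy-GDP from Rap1 and this lowers its fluorescence; nearly all actives have a fitted effect of over 65% in size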
# Rap guanine nucleotide exchange factor 4 (Homo sapiens), sequence (Q8WZA2 whole entry, looked up, the tested form may be a part): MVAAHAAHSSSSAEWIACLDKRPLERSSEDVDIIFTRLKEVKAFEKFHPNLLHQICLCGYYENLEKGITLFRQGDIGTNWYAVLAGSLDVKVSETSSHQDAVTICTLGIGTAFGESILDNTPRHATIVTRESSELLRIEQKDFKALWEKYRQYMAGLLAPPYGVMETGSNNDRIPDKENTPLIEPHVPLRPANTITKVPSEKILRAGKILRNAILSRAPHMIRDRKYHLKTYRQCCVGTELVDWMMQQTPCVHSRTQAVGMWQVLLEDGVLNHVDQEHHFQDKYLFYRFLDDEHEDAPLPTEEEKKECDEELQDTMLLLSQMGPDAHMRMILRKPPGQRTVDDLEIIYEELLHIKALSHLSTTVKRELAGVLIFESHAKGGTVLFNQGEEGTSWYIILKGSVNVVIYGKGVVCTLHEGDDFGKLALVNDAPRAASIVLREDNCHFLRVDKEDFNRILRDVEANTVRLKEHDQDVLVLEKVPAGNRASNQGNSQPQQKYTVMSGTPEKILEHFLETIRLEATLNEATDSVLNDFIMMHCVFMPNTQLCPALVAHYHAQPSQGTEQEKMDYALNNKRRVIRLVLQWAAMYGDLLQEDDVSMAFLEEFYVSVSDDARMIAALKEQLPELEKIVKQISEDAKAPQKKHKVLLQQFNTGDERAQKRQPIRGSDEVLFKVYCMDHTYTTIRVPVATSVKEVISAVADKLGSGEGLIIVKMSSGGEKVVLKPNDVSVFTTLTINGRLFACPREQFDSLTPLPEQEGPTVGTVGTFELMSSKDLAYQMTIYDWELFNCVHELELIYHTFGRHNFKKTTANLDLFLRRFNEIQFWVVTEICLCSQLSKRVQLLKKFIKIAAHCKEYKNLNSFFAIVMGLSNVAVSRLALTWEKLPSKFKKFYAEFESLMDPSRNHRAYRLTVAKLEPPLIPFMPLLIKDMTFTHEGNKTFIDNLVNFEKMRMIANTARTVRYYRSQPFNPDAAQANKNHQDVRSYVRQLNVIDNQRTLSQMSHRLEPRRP
# [4] = Primary qHTS for inhibitors of nuclear receptor binding SET domain protein 2 (NSD2) in an isogenic RCH-ACV NSD2 p.E1099K mutant (9B) (AID 1645876); note: nearly all actives have a fitted effect of over 70% in size; note: potency is the fitted concentration of half-maximal effect
# [5] = Primary qHTS for inhibitors of nuclear receptor binding SET domain protein 2 (NSD2) in an RCH-ACV wild type WT cells (2C) (AID 1645877); note: nearly all actives have a fitted effect of over 70% in size; note: potency is the fitted concentration of half-maximal effect
smiles,measurement,setting,value
O=C1c2ccccc2C(=O)C1C(=O)C(c1ccccc1)c1ccccc1,outcome,[1],inactive
same,outcome,[2],inactive
same,outcome,[3],inactive
O=P1(N(CCCl)CCCl)NCCCO1 (configuration not stated),Potency,[4],inactive
same,Potency,[5],inactive
COc1cccc([C@@]2(O)CCCC[C@@H]2CN(C)C)c1,Potency,[4],inactive
same,Potency,[5],inactive
COP(=S)(OC)Oc1ccc(SC)c(C)c1,Potency,[4],inactive
same,Potency,[5],inactive
CC(C)C[C@H](CN)CC(=O)O,Potency,[4],inactive
same,Potency,[5],inactive
Oc1ccc(Cl)cc1,Potency,[4],inactive
same,Potency,[5],inactive
COc1cc(CCN)cc(OC)c1OC,Potency,[5],41.8 µM (active)
CCOC(=O)CC(SP(=S)(OC)OC)C(=O)OCC (configuration not stated),Potency,[4],30.6 µM (active) and inactive
same,Potency,[5],inactive
O=[N+]([O-])O[C@H]1CO[C@H]2[C@@H]1OC[C@H]2O[N+](=O)[O-],Potency,[4],inactive
same,Potency,[5],inactive
CCC1(c2ccccc2)C(=O)N(COC)C(=O)N(COC)C1=O,Potency,[4],inactive
same,Potency,[5],inactive
C#CC(O)(C=CCl)CC (configuration not stated),Potency,[4],inactive
same,Potency,[5],inactive
ClCCN1CCCC1,Potency,[4],inactive
same,Potency,[5],inactive
COc1ccc2c3c1O[C@H]1[C@H](O)CC[C@H]4[C@@H](C2)N(C)CC[C@@]341,Potency,[4],inactive
same,Potency,[5],inactive
O=C(O)CCCc1ccc(N(CCCl)CCCl)cc1,Potency,[4],inactive
same,Potency,[5],inactive
CCOP(=S)(OCC)Oc1ccc2c(C)c(Cl)c(=O)oc2c1,Potency,[4],7.5 µM (active)
same,Potency,[5],6.68 µM (active)
Clc1ccccc1N1CCNCC1,Potency,[4],inactive
same,Potency,[5],inactive
COC(=O)[C@@H](N)CCCN/C(N)=N/[N+](=O)[O-],Potency,[4],inactive
same,Potency,[5],inactive
[N-]=[N+]=CC(=O)OC[C@H](N)C(=O)O,Potency,[4],inactive
same,Potency,[5],inactive
C[C@]12Cc3cn[nH]c3C[C@@H]1CC[C@@H]1[C@@H]2CC[C@@]2(C)[C@H]1CC[C@]2(C)O,Potency,[5],inactive
